Measurements: PubChem BioAssay AID1498 (National Center for Advancing Translational Sciences (NCATS), 2009)
Inconclusive results are not listed. Active and inactive are the calls of the source. Calls follow the shape of the full dose curve.

Assay: Confirmation Concentration-Response Assay for Modulators of Lamin A Splicing
Conditions: RFP activity: RFP channel at top concentration, at 46.1 µM; ratio activity: GFP/RFP ratio at top concentration, at 46.1 µM
Text: NCGC Assay Overview: Hutchinson-Gilford Progeria Syndrome (HGPS) is a pediatric premature aging disease caused by a spontaneous mutation in the lamin A/C (LMNA) gene. The mutation activates a cryptic splice site in the LMNA pre-mRNA which results in production of a pre-lamin A protein that cannot be processed properly. The mutant protein accumulates in the nucleus and negatively affects numerous cellular functions. Correction of the splicing defect in HGPS patient cells using a targeted oligonucleotide (exo11) leads to reversal of the cellular disease phenotypes. To identify small molecule modulators of aberrant LMNA splicing, a homogenous assay was constructed in HeLa cells that used a GFP containing minigene to report on correction of aberrant splicing in lamin A and a RFP (DsRed2) to report on cell viability, uniformity and nonspecific effects on the assay signal. This assay was adapted to laser-scanning microplate cytometry (Acumen, TTP Labtech) where miniaturization of the assay to a 1,536-well plate format was possible. Select compounds active in the primary screen (AID 1487) were chosen for confirmation based on potency, efficacy, SAR and activity in other assays in PubChem and at NCGC. References: Bowen, W. P.; Wylie, P. G. Application of Laser-Scanning Fluorescence Microplate Cytometry in High Content Screening. Assay Drug Dev Technol 2006;4:209-221. Scaffidi P, Misteli T. Reversal of the cellular phenotype in the premature aging disease Hutchinson-Gilford progeria syndrome. Nat. Med. 2005;11:440-445.
NCGC Assay Protocol Summary: Reagents/Controls: Stable clones expressing DsRed2 and lamin A-EGFP were generated by Cell and Molecular Technologies in S3 HeLa cells. HeLa cells were prepared for the assay when they were 70-90% confluent. The cells were counted and resuspended in Opti-MEM I (no phenol red; Gibco), 2% FBS, 1% penicillin/ streptomycin (Gibco) at concentration of 120 cells/uL concentration. The suspension was passed through a Falcon basket filter with pore size 40um (Beckton Dickson). Control titrations: column […] 1536-well plate contained a sixteen point titration (1:2 dilutions) in duplicate of ancitabine (Sigma: A8598) beginning at 40 uM final concentration. Column 2 contained a sixteen point titration (1:2 dilutions) of cycloheximide beginning at 1.4 mM final concentration. Column 3 contained ancitabine at 40 uM and column 4 contained was the vehicle control (0.5% DMSO final concentration). Assay Steps: 5 uL of HeLa cells were plated in Aurora LoBase black clear bottom (cyclic-olefin polymer) 1536-well plates at a final density of 600 cells/well. Controls and library compounds were added with a 1536-well pin array using the Kalypsys pin-tool. The plates were then incubated for 48 hrs in a cell-culture incubator (37 °C; 5% CO2, 98% humidity). Following incubation the plates were read on the Acumen Explorer using the 488 nm laser. Data was collected on objects between 10 and 100 um in size. Cell objects were defined by a 15 um width x 10 um depth filter. The ratio of the total object intensity in PMT1 (500-530 nm emission; GFP) over PMT3 (575-640 nm emission; RFP) was calculated for analysis. Keywords: NIH Roadmap, MLSCN, MLI, MLSMR, qHTS, NCGC, lamin A, Progeria, RNA splicing.

| SMILES | RFP activity [%] | outcome | ratio activity [%] |
| --- | --- | --- | --- |
| c1ccc(C2OCCN3CCCCC23)cc1 (stereo unspecified) | -2.54 | inactive | -7.51 |
| CN1C(=O)CCS(=O)(=O)[C@@H]1c1ccc(Cl)cc1 | -19.9 | inactive | -2.66 |
